# From PubChem BioAssay (EPA / NIEHS)
# Records with an inconclusive call do not appear. Activity calls are given as the source filed them. The calls were made as follows: active = hit-call score of the fitted dose curve at least 0.9, where 1 is the maximum; inconclusive = response in the unintended direction; inactive = score below 0.9.
# Columns and labels:
# [1] = target: Estrogen receptor (Homo sapiens) (UniProt P03372); assay: CCTE_Deisenroth_AIME_96WELL_LUC_Active: CCTE's 96-well Estrogen Receptor Transactivation Assay with AIME metabolic competence (ERTA luciferase; metabolism positive), Deisenroth Lab (AID 2284023)
# How it was run: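 Chemicals pre-incubated 2 h with alginate-immobilized phenobarbital/beta-naphthoflavone-induced male Sprague Dawley rat liver S9, then medium transferred to VM7Luc4E2 cells for 24 h luciferase read-out. 10-point series 0.002 - 200 uM; fitted relative to 17beta-estradiol.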
# [2] = target: Estrogen receptor (Homo sapiens) (UniProt P03372); assay: CCTE_Deisenroth_AIME_96WELL_LUC_Inactive: CCTE's 96-well Estrogen Receptor Transactivation Assay without AIME metabolic competence (ERTA luciferase; metabolism negative), Deisenroth Lab (AID 2284025)
# How it was run: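 VM7Luc4E2 breast cells, luciferase read 24 h after dosing with medium pre-incubated 2 h on alginate-water lids (metabolism negative). 10-point series 0.002–200 uM, single technical replicate, n≥4; fit relative to 17beta-estradiol.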
# [3] = CCTE_Deisenroth_AIME_96WELL_CTox_Active: Cytotoxicity Assessment (CTOX) in CCTE's 96-well Estrogen Receptor Transactivation Assay with AIME metabolic competence (metabolism positive), Deisenroth Lab (AID 2284028)
# How it was run: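 Chemicals (0.002–200 uM) were first incubated 2 h with alginate-immobilized phenobarbital/beta-naphthoflavone-induced male rat liver S9; conditioned medium then went onto VM7Luc4E2 cells for 24 h, with viability read by protease-substrate fluorescence, fitted bidirectionally.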
# [4] = CCTE_Deisenroth_AIME_96WELL_CTox_Inactive: Cytotoxicity Assessment (CTOX) in CCTE's 96-well Estrogen Receptor Transactivation Assay without AIME metabolic competence (metabolism negative), Deisenroth Lab (AID 2284029)
# How it was run: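 Chemicals (0.002 - 200 uM, 10 points) incubated 2 h with alginate-water microspheres (no S9), then medium moved onto VM7Luc4E2 cells for 24 h. Viability by protease-substrate cleavage to fluorescent probe; bidirectional fitting.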
# Sequence of Estrogen receptor (Homo sapiens) (P03372 whole entry, looked up): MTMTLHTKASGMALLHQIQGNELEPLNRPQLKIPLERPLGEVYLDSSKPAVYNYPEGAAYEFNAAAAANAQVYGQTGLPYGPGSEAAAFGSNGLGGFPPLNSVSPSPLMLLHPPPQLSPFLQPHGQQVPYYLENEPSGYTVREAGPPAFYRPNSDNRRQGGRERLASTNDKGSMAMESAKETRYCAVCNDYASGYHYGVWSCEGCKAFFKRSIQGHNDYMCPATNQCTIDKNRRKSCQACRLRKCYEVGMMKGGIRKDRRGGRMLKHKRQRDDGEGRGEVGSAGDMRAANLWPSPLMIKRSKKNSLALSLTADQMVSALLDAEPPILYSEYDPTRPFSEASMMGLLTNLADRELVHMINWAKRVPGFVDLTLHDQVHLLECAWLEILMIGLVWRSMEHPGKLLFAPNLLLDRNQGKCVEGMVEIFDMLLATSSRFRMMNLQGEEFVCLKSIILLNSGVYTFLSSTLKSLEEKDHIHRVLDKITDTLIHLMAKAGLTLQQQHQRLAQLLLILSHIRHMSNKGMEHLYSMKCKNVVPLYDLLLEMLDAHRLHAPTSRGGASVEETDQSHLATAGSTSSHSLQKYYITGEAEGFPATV
Compound,AC50 [1],AC50 [2],outcome [3],AC50 [4]
C/C(=C\c1ccccc1)c1ccccc1,20.6 µM (active),37.2 µM (active),,
O=C(C=Cc1ccccc1)c1ccccc1,31.9 µM (active),28.2 µM (active),inactive,114 µM (active)
